# Bioassay records from PubChem.
# LYPLA2 inh: LYPLA2 inhibitors, primary screen, counter-screen for PME1 inhibitor project, biochemical, fluorescence polarization, FP-Rh probe ABPP. Acyl-protein thioesterase 2 (Homo sapiens), O95372. recombinant LYPLA2. inhibition, % at 5.9 µM. hit rate 0.38% among 320,000. AID 2177, 2009;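 active means inhibition above the screen-wide mean plus 3 SD, limit set per campaign, cut at about 26% in these data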
# PAD4 inh: human PAD4 inhibitors, primary screen, biochemical, fluorescence polarization, 1536-well format; inhibition, % at 6.36 µM; Protein-arginine deiminase type-4 (Homo sapiens), Q9UM07; hit rate 0.41% among 330,000; recombinant PAD4, RCA probe fluorescence polarization;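 active means percent inhibition above a cutoff equal to the mean of all tested compounds plus 3 SD, cut at about 15% in these data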
# LYPLA1 counter: LYPLA1 inhibitors, primary screen, counter-screen for PME1 inhibitor project, biochemical, fluorescence polarization, FP-Rh probe ABPP | recombinant LYPLA1 | inhibition, % at 5.9 µM | hit rate 0.16% among 320,000;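 active means inhibition above the mean of all tested compounds plus 3 SD, set per campaign, cut at about 14% in these data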;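 further: inhibitors block serine hydrolase probe labeling of LYPLA1 so polarization falls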
# Target sequence (O75608 whole entry, looked up): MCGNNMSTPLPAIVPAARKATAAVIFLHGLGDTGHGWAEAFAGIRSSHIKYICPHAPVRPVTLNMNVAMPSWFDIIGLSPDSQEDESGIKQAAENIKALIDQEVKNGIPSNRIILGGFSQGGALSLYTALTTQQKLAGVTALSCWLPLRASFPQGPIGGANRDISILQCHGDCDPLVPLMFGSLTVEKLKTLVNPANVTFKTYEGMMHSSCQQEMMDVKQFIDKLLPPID
# Fam108B inh: mouse Fam108B serine hydrolase inhibitors, primary screen, counter-screen for RBBP9 inhibitor project, biochemical, fluorescence polarization | recombinant Fam108B, FP-Rh probe fluorescence polarization | inhibition, % at 9.51 µM | hit rate 0.33% among 300,000 | AID 1947, 2009;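 active means inhibition above the screen mean inhibition plus 3 SD, computed separately per campaign, cut at about 18% in these data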;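 further: inhibitors lower polarization as less probe binds the enzyme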
# PME-1 inh: PME-1 inhibitors via competitive probe labeling, primary screen, biochemical, fluorescence polarization, FP-Rh probe, HTS; recombinant PME-1; inhibition, % at 5.9 µM; hit rate 0.53% among 320,000;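 active means inhibition above the campaign mean of all compounds plus 3 SD, cut at about 26% in these data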;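 further: competitive labeling of PME-1 active site by serine hydrolase directed probe; inhibitors block probe labeling so polarization falls and inhibition rises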
# GSTO1 counter: inhibitors of recombinant GSTO1, primary screen, counter-screen for RBBP9 inhibitor project, biochemical, fluorescence polarization | Glutathione S-transferase omega-1 (Homo sapiens), P78417 | activity-based probe fluorescence polarization | inhibition, % at 5.96 µM | hit rate 1.1% among 300,000 | AID 1974, 2009;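 active means inhibition above the campaign mean inhibition plus 3 SD, cut at about 35% in these data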
# Target sequence (P78417 whole entry, looked up): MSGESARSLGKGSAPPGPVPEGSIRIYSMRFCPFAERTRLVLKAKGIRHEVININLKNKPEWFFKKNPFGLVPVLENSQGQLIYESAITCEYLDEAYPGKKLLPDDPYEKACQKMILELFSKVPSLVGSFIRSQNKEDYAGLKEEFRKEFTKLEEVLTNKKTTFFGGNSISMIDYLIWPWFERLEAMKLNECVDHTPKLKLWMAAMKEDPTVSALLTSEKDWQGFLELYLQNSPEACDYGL
# A number is an active result; . = inactive; / = no result shown. Most compounds without a hit are left out; they make up all but 1.8% or so of the library.
SMILES,LYPLA2 inh,PAD4 inh,LYPLA1 counter,Fam108B inh,PME-1 inh,GSTO1 counter
Cc1ccc(NC(=S)Nc2cccc(-c3n[nH]c(=S)o3)c2)cc1,.,.,.,.,.,.
COc1cccc(NC(=O)C2CCC(CNS(=O)(=O)c3ccc4c(c3)CC(C)N4C(C)=O)CC2)c1 (centres undefined),.,.,.,.,.,35
O=C(NCCCN1CCOCC1)c1coc2ccccc2c1=O,.,.,.,.,.,35
O=C1CN(S(=O)(=O)c2cccc(C(=O)O)c2)c2ccccc2N1,.,.,.,.,.,.
Brc1ccc(/C=N/Nc2nc3ccccc3o2)cc1,.,.,.,.,31,.
CCCOc1ccc(C(=O)NNC(=S)NC(=O)c2cc(-c3ccc(Cl)cc3)nc3ccccc23)cc1,.,.,.,.,.,.
CCOC(=O)c1c2c(n(C)c1C)C(=O)C(=O)c1ccc(Br)cc1-2,.,.,.,.,.,72.0
Cc1ccc(CNc2nc(C)cs2)cc1,.,.,.,.,.,.
COc1ccc(OC)c(CN2CCN(C(=O)CNC(=O)c3ccccc3F)CC2)c1,/,.,/,/,/,/
N#CCCN1CCN(C2=NC(=O)/C(=C\c3cccs3)S2)CC1,29,.,.,.,.,.
COc1ccc([N+](=O)[O-])cc1NC(=O)c1ccc(C)o1,.,.,.,.,.,.
O=C(CSc1nnnn1C1CC1)N1CCN(Cc2ccccc2F)CC1,.,.,.,/,.,/
CCOC(=O)C1CCN(C(=O)C(C)Sc2nnc3ccccn23)CC1 (centres undefined),/,.,/,/,/,/
CCN1CC=C2C(C#N)=C(N)C(C#N)(C#N)C(CCc3ccccc3)C2C1 (centres undefined),.,20,.,.,.,.
O=c1nc(/C=C/c2ccc(-c3ccc(F)cc3)o2)cc(C(F)(F)F)[nH]1,.,.,.,.,.,.
O=C(CCl)NC1CCCc2ccccc21 (centres undefined),.,.,.,.,.,72
COc1cccc(C(=O)Nc2ccc3nc(N4CCN(c5ncccn5)CC4)cc(C)c3c2)c1OC,.,.,.,.,.,37
COc1cc(/C=N\Nc2nc3ccccc3o2)cc(OC)c1OC,.,.,.,.,29,.
CC(Cl)C(=O)N1c2ccccc2CCc2ccccc21 (centres undefined),.,.,.,.,.,.
Cc1ccc(Sc2ccc(CN3CCCCC3)cc2[N+](=O)[O-])cc1,.,.,.,.,.,.
O=C(c1ccc(S(=O)(=O)N2CCOCC2)cc1)N1CCN(c2cccc(Cl)c2)CC1,.,.,.,.,.,.
CC(Sc1cccc[n+]1[O-])C(=O)Nc1ccc(Oc2ccccc2)cc1 (centres undefined),.,.,.,.,.,.
COc1cc2cc3c(N)c(C(=O)NCc4ccco4)sc3nc2cc1OC,.,.,.,.,47,.
COc1ccc(NC2=C(NCCO)C(=O)c3ccccc3C2=O)cc1,.,.,.,.,.,44
Cc1c(C(=O)N/N=C/c2ccc(O)c(Br)c2)sc(N)c1C#N,.,.,.,.,29,.
SMILES,LYPLA2 inh,PAD4 inh,LYPLA1 counter,Fam108B inh,PME-1 inh,GSTO1 counter
O=C(O)c1cc(NS(=O)(=O)c2ccc(N3CCCCC3)c([N+](=O)[O-])c2)cc(C(=O)O)c1,.,.,.,.,.,.
COc1cc(C(=O)Nc2cc3c(cc2N2CCCCC2)n(C)c(=O)n3C)cc(OC)c1OC,.,.,.,.,.,.
O=C(CCO)c1ccc(O)cc1,.,.,.,.,.,37
CCOC(=O)C1=C(C)OC2(O)c3ccccc3C(=O)C12O (centres undefined),.,.,.,.,.,74
Cc1nn(-c2ccccc2C(=O)O)c(=O)c2ccccc12,.,.,.,.,.,.
Cc1ccc(S(=O)(=O)Nc2cc(C)c(O)cc2C)cc1,.,.,.,.,.,.
CCOC(=O)c1cc2c(ccn2-c2ccc(F)cc2)n1CC(=O)N(CC)CC,.,.,.,.,.,.
Cc1ccc(C(=O)CSc2nnc(CNc3nc(-c4ccccc4)cs3)n2C)cc1,.,.,.,.,.,37
Cc1cc(/C=N/n2cnnc2)c(O)c([N+](=O)[O-])c1,.,.,.,.,.,.
COc1ccc(N2C(=O)[C@@H]3[C@H](C2=O)[C@H]2c4ccccc4C=CN2[C@@H]3C(=O)Nc2ccccc2)cc1,.,.,.,25,.,.
Cc1cccc[n+]1CC(=O)Nc1cccc([N+](=O)[O-])c1,.,.,.,.,.,.
Cc1ccc(C(=O)OC(C)CN2C(C)CCCC2C)cc1 (centres undefined),.,.,.,.,.,.
CCC(Sc1nc2ccccc2o1)C(=O)Nc1nnc(C)s1 (centres undefined),.,.,.,.,.,44
O=C(CCl)Nc1ccccc1C(=O)NCc1ccccc1,.,.,.,.,.,86
CC1=C(CC(=O)c2ccccc2)C(=O)c2ccccc2C1=O,.,.,.,.,.,51
CCOc1ccc2nc(SCC(=O)Nc3ccc4c(c3)OCCO4)[nH]c2c1,.,.,.,.,27,.
Cc1sc2ncnc(NCCCN3CCCC3=O)c2c1C,.,.,.,.,.,37
CC(C(=O)Nc1nccs1)c1ccc([N+](=O)[O-])cc1 (centres undefined),.,.,.,.,.,.
CS(=O)(=O)N(CCC(=O)O)Cc1ccccc1,.,.,.,.,.,.
O=C(O)/C(CC(=O)c1ccc(Cl)cc1)=N/Nc1ccc([N+](=O)[O-])cc1[N+](=O)[O-],.,.,.,.,27,.
O=P(Cc1ccccn1)(c1ccccc1)c1ccccc1,.,.,.,.,.,.
Cc1ccc(C)c(NC(=O)C(OC(=O)c2cnc(C)cn2)c2ccccc2)c1 (centres undefined),.,.,.,.,.,.
O=C(NC1CCCc2ccccc21)C1CCN(S(=O)(=O)c2ccccc2F)CC1 (centres undefined),.,.,.,.,58,.
CC1=C(C#N)C(=O)N(C2CCS(=O)(=O)C2)C(=O)/C1=C\c1ccc(C)o1 (centres undefined),.,.,.,.,.,36
COc1ccc(-c2csc(-n3ncc(-c4ccccn4)c3N)n2)cc1,.,.,.,.,.,.
O=C(OCn1ncc(Br)c(Br)c1=O)c1c(F)cccc1F,.,22,.,.,.,.
COc1cccc(Cn2nnc3c(=O)[nH]c(C4CCCN(C(=O)c5ccccc5Cl)C4)nc32)c1 (centres undefined),.,.,.,.,58,.
N#Cc1nc(COc2ccccc2F)oc1NCCCn1ccnc1,.,.,.,.,.,36.1
